How the values were obtained:
Assay in all cases: phage ELISA signal ratio (GST-PRM binding over GST background); higher = stronger binding of peptide-phage to the PRM
[1] = biological target: T1, CAPN2 513-700 EF-hand_8 (domain begin residue: 513, domain end residue: 700), P17655
T1 chain: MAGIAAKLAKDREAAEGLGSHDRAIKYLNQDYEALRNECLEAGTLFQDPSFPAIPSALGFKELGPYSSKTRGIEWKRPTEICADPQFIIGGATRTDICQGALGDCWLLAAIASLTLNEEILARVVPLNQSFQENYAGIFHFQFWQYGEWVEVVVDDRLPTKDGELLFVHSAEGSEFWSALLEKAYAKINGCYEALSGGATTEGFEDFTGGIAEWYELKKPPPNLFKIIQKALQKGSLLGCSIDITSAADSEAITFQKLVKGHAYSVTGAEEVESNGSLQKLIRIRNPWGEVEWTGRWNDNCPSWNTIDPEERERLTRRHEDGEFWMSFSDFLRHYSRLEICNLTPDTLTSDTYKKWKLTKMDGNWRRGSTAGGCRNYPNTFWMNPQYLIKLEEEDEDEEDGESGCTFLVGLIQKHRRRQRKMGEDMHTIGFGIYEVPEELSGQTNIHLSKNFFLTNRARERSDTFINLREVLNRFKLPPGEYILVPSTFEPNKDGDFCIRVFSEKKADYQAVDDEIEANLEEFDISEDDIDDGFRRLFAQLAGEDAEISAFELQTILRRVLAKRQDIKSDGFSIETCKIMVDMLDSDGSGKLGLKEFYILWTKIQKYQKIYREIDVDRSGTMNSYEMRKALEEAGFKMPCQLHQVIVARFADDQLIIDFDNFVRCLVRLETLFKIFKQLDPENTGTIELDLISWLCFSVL
Protocol: (§1)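 Phage-displayed random hexadecapeptides (Cys-free, flanked by invariant Gly linkers, fused to the M13 P8 major coat protein) were selected over 5 rounds against GST-fused human PRM domains. Individual clones from rounds 4-5 were tested by phage ELISA, and positive clones binding the target but not GST were sequenced. Values are the ELISA signal ratio of target over background (GST); the background signal is given separately.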

[2] = biological target: T2, ARFGEF2 639-829 Sec7 (domain begin residue: 639, domain end residue: 829), Q9Y6D5
T2 chain: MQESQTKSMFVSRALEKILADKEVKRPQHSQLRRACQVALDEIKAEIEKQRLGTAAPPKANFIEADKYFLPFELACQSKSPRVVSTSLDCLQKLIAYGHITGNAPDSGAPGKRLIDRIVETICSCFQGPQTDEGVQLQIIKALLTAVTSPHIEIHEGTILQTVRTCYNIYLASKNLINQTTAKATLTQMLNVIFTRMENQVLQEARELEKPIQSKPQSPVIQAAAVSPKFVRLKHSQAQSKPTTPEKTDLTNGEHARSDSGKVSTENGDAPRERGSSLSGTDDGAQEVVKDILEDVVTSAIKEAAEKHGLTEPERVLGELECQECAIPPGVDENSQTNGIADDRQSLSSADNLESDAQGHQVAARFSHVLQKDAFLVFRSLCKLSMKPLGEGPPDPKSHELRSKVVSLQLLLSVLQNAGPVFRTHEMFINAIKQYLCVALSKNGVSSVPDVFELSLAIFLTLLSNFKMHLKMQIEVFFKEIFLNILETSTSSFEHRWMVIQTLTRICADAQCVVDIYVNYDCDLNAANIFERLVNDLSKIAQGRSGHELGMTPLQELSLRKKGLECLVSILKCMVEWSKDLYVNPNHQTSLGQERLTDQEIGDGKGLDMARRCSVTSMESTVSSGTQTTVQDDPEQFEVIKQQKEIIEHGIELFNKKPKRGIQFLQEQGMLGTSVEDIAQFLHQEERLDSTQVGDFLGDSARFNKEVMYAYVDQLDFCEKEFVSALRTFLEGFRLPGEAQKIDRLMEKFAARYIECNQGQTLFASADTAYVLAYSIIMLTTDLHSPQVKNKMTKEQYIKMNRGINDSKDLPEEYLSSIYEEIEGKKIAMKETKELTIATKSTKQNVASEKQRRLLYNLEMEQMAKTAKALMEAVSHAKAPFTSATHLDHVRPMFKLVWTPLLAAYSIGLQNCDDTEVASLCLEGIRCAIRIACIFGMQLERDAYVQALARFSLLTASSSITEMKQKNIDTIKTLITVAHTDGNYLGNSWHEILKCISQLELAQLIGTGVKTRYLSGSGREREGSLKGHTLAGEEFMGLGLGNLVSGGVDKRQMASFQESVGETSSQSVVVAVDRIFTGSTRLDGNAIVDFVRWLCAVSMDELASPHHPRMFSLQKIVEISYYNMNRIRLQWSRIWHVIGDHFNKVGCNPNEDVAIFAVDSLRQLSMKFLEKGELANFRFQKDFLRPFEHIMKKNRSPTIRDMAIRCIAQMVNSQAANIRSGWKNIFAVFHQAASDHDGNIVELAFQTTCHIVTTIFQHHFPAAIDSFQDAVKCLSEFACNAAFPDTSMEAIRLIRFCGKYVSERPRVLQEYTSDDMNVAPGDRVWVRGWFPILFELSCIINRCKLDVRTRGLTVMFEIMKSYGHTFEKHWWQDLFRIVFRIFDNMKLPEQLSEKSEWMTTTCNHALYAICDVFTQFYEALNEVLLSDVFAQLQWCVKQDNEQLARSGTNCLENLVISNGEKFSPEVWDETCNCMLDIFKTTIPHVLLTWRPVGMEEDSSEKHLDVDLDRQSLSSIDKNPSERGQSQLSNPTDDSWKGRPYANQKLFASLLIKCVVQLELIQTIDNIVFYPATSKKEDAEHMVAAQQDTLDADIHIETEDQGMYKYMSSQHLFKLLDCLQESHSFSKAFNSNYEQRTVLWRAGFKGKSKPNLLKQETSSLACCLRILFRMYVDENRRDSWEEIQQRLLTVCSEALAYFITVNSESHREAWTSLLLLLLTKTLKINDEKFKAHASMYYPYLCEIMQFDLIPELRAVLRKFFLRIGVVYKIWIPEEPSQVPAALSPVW
Protocol: as §1

[3] = biological target: T3, ALDOA 1-364 Glycolytic (domain begin residue: 1, domain end residue: 364), P04075
T3 chain: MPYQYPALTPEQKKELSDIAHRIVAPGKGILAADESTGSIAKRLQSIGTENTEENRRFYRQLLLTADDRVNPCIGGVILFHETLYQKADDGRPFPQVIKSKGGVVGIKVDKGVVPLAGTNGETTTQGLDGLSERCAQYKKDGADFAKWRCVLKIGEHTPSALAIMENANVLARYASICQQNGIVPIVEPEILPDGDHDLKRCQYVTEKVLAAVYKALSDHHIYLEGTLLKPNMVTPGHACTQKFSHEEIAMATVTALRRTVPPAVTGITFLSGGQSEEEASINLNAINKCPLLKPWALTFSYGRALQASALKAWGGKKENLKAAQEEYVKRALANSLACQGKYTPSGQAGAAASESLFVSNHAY
Protocol: as §1

[4] = biological target: T4, BTN1A1 285-479 SPRY (domain begin residue: 285, domain end residue: 479), Q13410
T4 chain: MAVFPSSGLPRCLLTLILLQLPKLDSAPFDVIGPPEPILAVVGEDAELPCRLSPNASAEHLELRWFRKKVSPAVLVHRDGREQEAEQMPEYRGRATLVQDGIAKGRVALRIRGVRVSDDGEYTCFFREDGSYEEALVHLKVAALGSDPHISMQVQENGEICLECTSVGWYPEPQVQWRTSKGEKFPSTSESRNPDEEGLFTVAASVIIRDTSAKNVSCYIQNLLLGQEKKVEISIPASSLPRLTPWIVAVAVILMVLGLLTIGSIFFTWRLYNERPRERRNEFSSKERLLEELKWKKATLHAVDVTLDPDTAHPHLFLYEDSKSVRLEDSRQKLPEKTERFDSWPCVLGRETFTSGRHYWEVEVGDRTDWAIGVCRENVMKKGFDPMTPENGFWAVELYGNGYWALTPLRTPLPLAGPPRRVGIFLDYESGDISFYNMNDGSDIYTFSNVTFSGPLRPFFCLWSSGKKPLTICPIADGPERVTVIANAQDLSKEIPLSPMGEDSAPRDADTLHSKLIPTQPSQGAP
Protocol: as §1

[5] = biological target: CBX3 109-173 Chromo_shadow (domain begin residue: 109, domain end residue: 173), Q13185
CBX3 109-173 Chromo_shadow (domain begin residue: 109, domain end residue: 173), Q13185, sequence (Q13185 whole entry): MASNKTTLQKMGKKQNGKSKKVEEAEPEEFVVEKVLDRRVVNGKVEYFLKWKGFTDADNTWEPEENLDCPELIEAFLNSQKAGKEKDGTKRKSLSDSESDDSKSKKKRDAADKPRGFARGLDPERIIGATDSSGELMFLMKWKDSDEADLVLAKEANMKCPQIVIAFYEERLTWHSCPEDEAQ
Protocol: as §1

[6] = biological target: T5, ARID4A 568-634 Tudor-knot (domain begin residue: 568, domain end residue: 634), P29374
T5 chain: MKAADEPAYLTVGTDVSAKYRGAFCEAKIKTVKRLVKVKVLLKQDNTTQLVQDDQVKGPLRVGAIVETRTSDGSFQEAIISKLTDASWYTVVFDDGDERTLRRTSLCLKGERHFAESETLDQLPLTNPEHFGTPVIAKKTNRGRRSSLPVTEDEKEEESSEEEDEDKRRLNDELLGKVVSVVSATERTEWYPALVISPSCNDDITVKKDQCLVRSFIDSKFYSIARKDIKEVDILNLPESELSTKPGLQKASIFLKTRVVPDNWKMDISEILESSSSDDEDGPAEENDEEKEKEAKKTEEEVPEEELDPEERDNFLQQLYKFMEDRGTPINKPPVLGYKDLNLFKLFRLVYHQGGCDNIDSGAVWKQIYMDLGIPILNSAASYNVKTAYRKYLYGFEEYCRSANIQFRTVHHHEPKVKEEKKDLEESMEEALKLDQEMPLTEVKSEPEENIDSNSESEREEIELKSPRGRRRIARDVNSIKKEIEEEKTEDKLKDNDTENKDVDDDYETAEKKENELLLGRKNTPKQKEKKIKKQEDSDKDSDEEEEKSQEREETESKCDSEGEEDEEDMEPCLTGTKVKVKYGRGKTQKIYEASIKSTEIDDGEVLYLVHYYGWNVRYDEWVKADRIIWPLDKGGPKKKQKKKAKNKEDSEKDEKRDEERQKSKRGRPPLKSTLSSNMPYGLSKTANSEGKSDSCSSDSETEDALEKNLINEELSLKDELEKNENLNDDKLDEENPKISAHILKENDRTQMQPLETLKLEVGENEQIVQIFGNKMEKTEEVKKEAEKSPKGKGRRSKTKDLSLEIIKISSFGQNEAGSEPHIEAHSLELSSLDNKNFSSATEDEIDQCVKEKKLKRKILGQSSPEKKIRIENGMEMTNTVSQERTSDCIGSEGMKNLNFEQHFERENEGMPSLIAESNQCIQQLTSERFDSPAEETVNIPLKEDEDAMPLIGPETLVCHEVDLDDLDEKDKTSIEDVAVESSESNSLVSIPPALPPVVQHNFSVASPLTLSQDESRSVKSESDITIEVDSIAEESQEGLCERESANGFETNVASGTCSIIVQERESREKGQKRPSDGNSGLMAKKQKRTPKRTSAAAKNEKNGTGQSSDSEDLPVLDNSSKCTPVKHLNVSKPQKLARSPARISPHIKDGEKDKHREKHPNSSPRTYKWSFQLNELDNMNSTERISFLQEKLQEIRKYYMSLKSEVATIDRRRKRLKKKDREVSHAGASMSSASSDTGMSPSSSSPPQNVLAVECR
Protocol: as §1

[7] = biological target: T6, ZGPAT 120-268 zf-CCCH+TUDOR (domain begin residue: 120, domain end residue: 268), Q8N5A5
T6 chain: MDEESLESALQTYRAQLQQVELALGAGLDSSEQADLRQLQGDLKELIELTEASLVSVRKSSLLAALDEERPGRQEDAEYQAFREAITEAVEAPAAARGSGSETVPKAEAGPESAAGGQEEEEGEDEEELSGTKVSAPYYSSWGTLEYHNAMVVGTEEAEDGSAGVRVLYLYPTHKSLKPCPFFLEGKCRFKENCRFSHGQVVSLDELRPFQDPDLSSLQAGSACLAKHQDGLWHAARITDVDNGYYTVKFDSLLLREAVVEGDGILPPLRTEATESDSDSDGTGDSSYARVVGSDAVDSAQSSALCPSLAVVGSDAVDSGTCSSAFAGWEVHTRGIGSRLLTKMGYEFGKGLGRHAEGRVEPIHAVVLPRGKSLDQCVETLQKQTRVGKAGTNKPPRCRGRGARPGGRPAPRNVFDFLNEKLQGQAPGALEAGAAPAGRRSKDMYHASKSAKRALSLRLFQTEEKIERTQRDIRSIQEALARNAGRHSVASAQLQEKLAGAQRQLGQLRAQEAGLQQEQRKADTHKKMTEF
Protocol: as §1

B1: unnamed (peptide)
chain: GDWEWVERWLEMHLLE
phage ELISA signal ratio [1]: 12.6

B2: unnamed (peptide)
chain: QITMQQYVELWHAAKS
phage ELISA signal ratio [2]: 24.1

B3: unnamed (peptide)
chain: AWSYLHGEWEWVQPVM
phage ELISA signal ratio [3]: 14.5

B4: unnamed (peptide)
chain: FEQHWMQKQMAVRQIV
phage ELISA signal ratio [4]: 13.6

B5: unnamed (peptide)
chain: NWLFLDPDYYNVHWPS
phage ELISA signal ratio [5]: 3.29

B6: unnamed (peptide)
chain: MLHDGWLMPGMTHSVN
phage ELISA signal ratio [6]: 8.8
phage ELISA signal ratio [7]: 4.63

B7: unnamed (peptide)
chain: DVTWWSERAQATLVMM
phage ELISA signal ratio [4]: 12.4

B8: unnamed (peptide)
chain: LSSLETYKNHGLMFMF
phage ELISA signal ratio [4]: 22.5

Source: the supplement of paper PMC7724964
